Activity calls are given as the source filed them. The calls were made as follows: active = hit-call score of the fitted dose curve at least 0.9, where 1 is the maximum; inactive = score below 0.9.
Experiments:
Details in all cases: mRNA level, 48 h; actives raise or lower the signal
[1] = read-out: Glutamate-cysteine ligase catalytic (GCLC), GCLC (gene 2729); assay: LTEA_HepaRG_GCLC: Life Technologies and Expression Analysis (LTEA) Assay for Glutamate-cysteine ligase catalytic (GCLC) using HepaRG (AID 2283498)
Summary of the method: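 Read-out is GCLC transcript level by Fluidigm-based TaqMan qRT-PCR, normalized to three housekeeping genes and fitted in both directions relative to 0.5% DMSO. Human HepaRG cells received chemicals for 48 h, up to 100 uM.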

[2] = read-out: growth arrest and DNA damage 45 (GADD45G), GADD45G (gene 10912); assay: LTEA_HepaRG_GADD45G: Life Technologies and Expression Analysis (LTEA) Assay for growth arrest and DNA damage 45 (GADD45G) using HepaRG (AID 2283499)
Summary of the method: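 Differentiated human HepaRG cells in serum-free induction medium were exposed for 48 h to 8 half-log concentrations up to 100 uM in 0.5% DMSO, in duplicate. GADD45G mRNA was measured by TaqMan qRT-PCR, normalised to ACTB, GAPDH and POLR2A, and fitted bidirectionally against DMSO.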

[3] = read-out: Glutamate-cysteine ligase regulatory (GCLM), GCLM (gene 2730); assay: LTEA_HepaRG_GCLM: Life Technologies and Expression Analysis (LTEA) Assay for Glutamate-cysteine ligase regulatory (GCLM) using HepaRG (AID 2283500)
Summary of the method: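 Differentiated HepaRG cells exposed 48 h in serum-free induction medium to eight half-log concentrations up to 100 uM (0.5% DMSO). GCLM mRNA by TaqMan qRT-PCR, normalized to ACTB, GAPDH and POLR2A; bidirectional fit versus DMSO.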

[4] = read-out: Glutathione S-transferase M3 (GSTM3), GSTM3 (gene 2947); assay: LTEA_HepaRG_GSTM3: Life Technologies and Expression Analysis (LTEA) Assay for Glutathione S-transferase M3 (GSTM3) using HepaRG (AID 2283501)
Summary of the method: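 Differentiated HepaRG cells in serum-free induction medium were exposed in duplicate for 48 h to 8 half-log concentrations up to 100 uM in 0.5% DMSO. GSTM3 mRNA was measured by TaqMan qRT-PCR, normalized to ACTB/GAPDH/POLR2A, and fitted bidirectionally versus DMSO.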

[5] = read-out: Heat shock 70 kDa protein 1 (HSPA1A), gene 3303; assay: LTEA_HepaRG_HSPA1A: Life Technologies and Expression Analysis (LTEA) Assay for Heat shock 70 kDa protein 1 (HSPA1A) using HepaRG (AID 2283502)
Summary of the method: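 Human HepaRG cells in serum-free induction medium were exposed in duplicate for 48 h to 8 half-log concentrations, highest 100 uM, in 0.5% DMSO. HSPA1A mRNA read by TaqMan qRT-PCR, normalized to ACTB, GAPDH, POLR2A, fitted bidirectionally against DMSO.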

[6] = read-out: 3-Hydroxy-3-Methylglutaryl-CoA Synthase 2 (HMGCS2), HMGCS2 (gene 3158); assay: LTEA_HepaRG_HMGCS2: Life Technologies and Expression Analysis (LTEA) Assay for 3-Hydroxy-3-Methylglutaryl-CoA Synthase 2 (HMGCS2) using HepaRG (AID 2283504)
Summary of the method: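 Differentiated human HepaRG cells were exposed in duplicate for 48 h in serum-free induction medium to eight concentrations (top 100 uM, half-log steps, 0.5% DMSO). HMGCS2 mRNA was quantified by TaqMan qRT-PCR, normalised to ACTB, GAPDH and POLR2A, then fitted bidirectionally against DMSO.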

HGF (gene 3082) = assay: LTEA_HepaRG_HGF: Life Technologies and Expression Analysis (LTEA) Assay for Hepatocyte Growth Facto (HGF) using HepaRG (AID 2283505)
Summary of the method: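 Differentiated human HepaRG cells in serum-free induction medium were exposed in duplicate for 48 h to eight concentrations (top 100 uM, half-log steps, 0.5% DMSO). HGF mRNA was quantified by qRT-PCR, normalized to ACTB, GAPDH and POLR2A.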

[7] = read-out: Insulin-like growth factor-binding protein 1 (IGFBP1), IGFBP1 (gene 3484); assay: LTEA_HepaRG_IGFBP1: Life Technologies and Expression Analysis (LTEA) Assay for Insulin-like growth factor-binding protein 1 (IGFBP1) using HepaRG (AID 2283508)
Summary of the method: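 Differentiated human HepaRG cells in serum-free induction medium were exposed in duplicate for 48 h to eight concentrations, top 100 uM with half-log dilutions, in 0.5% DMSO. Transcript levels came from qRT-PCR normalised to ACTB, GAPDH and POLR2A, fitted bidirectionally against DMSO.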

[8] = read-out: Interleukin 6 (IL6), IL6 (gene 3569); assay: LTEA_HepaRG_IL6: Life Technologies and Expression Analysis (LTEA) Assay for Interleukin 6 (IL6) using HepaRG (AID 2283509)
Summary of the method: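 HepaRG, ~100,000 cells/well, 48 h pre-culture; serum-free induction medium; cmpd 8-pt half-log from 100 uM, 0.5% DMSO, duplicate, 48 h. Lysis in RLT, TaqMan qRT-PCR; gain or loss vs DMSO.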

[9] = read-out: Interleukin 6 Receptor (IL6R), IL6R (gene 3570); assay: LTEA_HepaRG_IL6R: Life Technologies and Expression Analysis (LTEA) Assay for Interleukin 6 Receptor (IL6R) using HepaRG (AID 2283510);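 as to AC50: TaqMan qRT-PCR signal normalized to ACTB GAPDH and POLR2A housekeeping genes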
Summary of the method: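 Differentiated HepaRG cells, plated 48 h, then exposed in duplicate for 48 h in serum-free induction medium to 8 half-log concentrations (top 100 uM, 0.5% DMSO). IL6R mRNA measured by TaqMan qRT-PCR, normalized to ACTB/GAPDH/POLR2A; bidirectional fit vs DMSO.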

[10] = read-out: Potassium channel subfamily K member 1 (KCNK1), KCNK1 (gene 3775); assay: LTEA_HepaRG_KCNK1: Life Technologies and Expression Analysis (LTEA) Assay for Potassium channel subfamily K member 1 (KCNK1) using HepaRG (AID 2283511)
Summary of the method: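 Gain or loss of KCNK1 mRNA is the read-out, quantified by qRT-PCR against three housekeeping genes after 48 h chemical treatment of human HepaRG liver cells. Concentrations ran from 100 uM downward in half-log steps, vehicle 0.5% DMSO.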

[11] = read-out: Keratin 19 (KRT19), KRT19 (gene 3880); assay: LTEA_HepaRG_KRT19: Life Technologies and Expression Analysis (LTEA) Assay for Keratin 19 (KRT19) using HepaRG (AID 2283512)
Summary of the method: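 Differentiated human HepaRG cells, plated 48 h, were exposed in duplicate for 48 h in serum-free induction medium to eight half-log concentrations up to 100 uM in 0.5% DMSO. KRT19 mRNA was quantified by qRT-PCR, normalized to ACTB, GAPDH and POLR2A, and fitted bidirectionally versus DMSO.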

[12] = read-out: JUN Transcription Factor, JUN (gene 3725); assay: LTEA_HepaRG_JUN: Life Technologies and Expression Analysis (LTEA) Assay for JUN Transcription Factor using HepaRG (AID 2283513)
Summary of the method: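 HepaRG cells, 48 h post-plating, exposed 48 h in serum-free induction medium to 8-point half-log series (top 100 uM, 0.5% DMSO), duplicate; mRNA by qRT-PCR (TaqMan, Fluidigm), normalized to ACTB/GAPDH/POLR2A; bidirectional fit vs DMSO.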

[13] = read-out: Lipase C (LIPC), LIPC (gene 3990); assay: LTEA_HepaRG_LIPC: Life Technologies and Expression Analysis (LTEA) Assay for Lipase C (LIPC) using HepaRG (AID 2283514)
Summary of the method: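 Read-out is LIPC transcript level by TaqMan qRT-PCR, normalized to three housekeeping genes, after 48 h chemical treatment of human HepaRG liver cells. Curves span eight concentrations topping at 100 uM; activity in either direction scored relative to 0.5% DMSO.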

[14] = read-out: Lipoprotein lipase (LPL), LPL (gene 4023); assay: LTEA_HepaRG_LPL: Life Technologies and Expression Analysis (LTEA) Assay for Lipoprotein lipase (LPL) using HepaRG (AID 2283515)
Summary of the method: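 Read-out is LPL transcript level by qRT-PCR, normalized to three housekeeping genes and fitted bidirectionally against the DMSO control. Human HepaRG cells received chemicals for 48 h at up to 100 uM.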

[15] = read-out: MicroRNA 122 (MIR122), gene 406906; assay: LTEA_HepaRG_MIR122: Life Technologies and Expression Analysis (LTEA) Assay for MicroRNA 122 (MIR122) using HepaRG (AID 2283516); also: the transcript read is the microRNA miR-122
Summary of the method: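 Differentiated human HepaRG cells in serum-free induction medium exposed 48 h to 8 half-log concentrations from 100 uM in 0.5% DMSO, duplicate. MIR122 quantified by Fluidigm TaqMan qRT-PCR, normalised to ACTB, GAPDH, POLR2A; fold change fitted bidirectionally versus DMSO.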

[16] = read-out: matrix metalloproteinase-10 (MMP10), MMP10 (gene 4319); assay: LTEA_HepaRG_MMP10: Life Technologies and Expression Analysis (LTEA) Assay for matrix metalloproteinase-10 (MMP10) using HepaRG (AID 2283517)
Summary of the method: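 Gain or loss of MMP10 mRNA is fitted relative to the 0.5% DMSO vehicle. The human hepatic line HepaRG receives a 48-hour serum-free exposure, in duplicate, with a maximum concentration of 100 uM.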

[17] = read-out: Intercellular Adhesion Molecule 1 (ICAM1), ICAM1 (gene 3383); assay: LTEA_HepaRG_ICAM1: Life Technologies and Expression Analysis (LTEA) Assay for Intercellular Adhesion Molecule 1 (ICAM1) using HepaRG (AID 2283507)
Summary of the method: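 Differentiated HepaRG cells in serum-free induction medium were exposed in duplicate for 48 h to eight half-log concentrations up to 100 uM in 0.5% DMSO. Transcript levels were measured by qRT-PCR normalized to ACTB, GAPDH and POLR2A; bidirectional fits relative to DMSO.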

Measured: AC50

O=[N+]([O-])c1ccc(O)cc1
not listed: [17]
inactive: all other assays above

NC(=O)N(O)[C@@H]1C=C[C@H](Oc2cccc(Oc3ccc(F)cc3)c2)C1
active: [3] 50 µM | [5] 82.6 µM | [6] 40.6 µM | [7] 71.8 µM | [8] 38.6 µM | [10] 35.5 µM | [12] 76.6 µM | [13] 36.4 µM | [14] 50 µM | [15] 68 µM | [16] 64.8 µM
inactive: [1] | [2] | [4] | HGF (gene 3082) | [9] | [11]

N#C[C@@H]1CC(F)(F)CN1C(=O)CNC1CC2CCC(C1)N2c1ncccn1 (stereo not given in full)
inactive: all assays above

Nc1cccc2c(N)cccc12
active: [11] 22.6 µM | [13] 73.3 µM
not listed: [17]
inactive: all other assays above

CCc1ccc(CCOc2ccc(CC3SC(=O)NC3=O)cc2)nc1 (stereo not given)
active: [1] 14.2 µM | [2] 11 µM | [3] 68.3 µM | [5] 23.6 µM | [6] 85.2 µM | [17] 50 µM | [7] 82 µM | [8] 88.8 µM | [9] 63.5 µM | [11] 31.3 µM | [13] 82 µM | [14] 9.92 µM | [15] 72.7 µM | [16] 86.3 µM
inactive: [4] | HGF (gene 3082) | [10] | [12]

C=C(C)C(=O)OCCC(F)(F)C(F)(F)C(F)(F)C(F)(F)C(F)(F)C(F)(F)F
not listed: [17]
inactive: all other assays above

OC1CCC(C2CCCCC2)CC1 (stereo not given)
not listed: [17]
inactive: all other assays above

CCCCCCCCC(=O)O
not listed: [17]
inactive: all other assays above

c1ccc2c(c1)ccc1ccccc12
not listed: [17]
inactive: all other assays above
